This is an account of results in PubChem BioAssay (Tox21).

The structures appear in SMILES notation. Values joined by “and” are separate entries in the source; they are usually repeats but may differ in a detail not shown here. Identical values can stand only once. Results filed as inconclusive are left out. The source holds several records for some structures; these can differ, active in one and inactive in another. Active and inactive are the calls of the source. Unless noted, calls come from the whole dose curve; as a rule, active = well fitted curve in the direction sought with a large enough effect in the repeat runs; inconclusive = weak or mixed curves; inactive = no such curve, though single readings can be large; an effect the other way counts as inactive or inconclusive.

The nature of test [1]: qHTS assay to identify small molecule agonists of the peroxisome proliferator-activated receptor delta (PPARd) signaling pathway - cell viability counter screen (AID 743211). Note: nearly all actives have a fitted effect of over 55% in size. Note: potency is the fitted concentration of half-maximal effect. Summed up: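 PPARd-bla HEK293H cells (UAS-beta-lactamase reporter) were treated with compounds for 17 h at 37 C. Viability was then read in the same wells by CellTiter-Glo luminescence after 30 min at room temperature.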
In general terms: In qHTS, concentration-response curves come from the screen itself.

Test [2] is described as follows: qHTS assay to identify small molecule agonists of the farnesoid-X-receptor (FXR) signaling pathway - cell viability counter screen (AID 743218). Note: nearly all actives have a fitted effect of over 45% in size. Note: potency is the fitted concentration of half-maximal effect. Summed up: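 Viability of FXR-bla HEK 293T cells is measured by ATP-based CellTiter-Glo luminescence following 16 h compound treatment at 37 C and a prior 2 h room-temperature beta-lactamase substrate step.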
The nature of test [3]: qHTS assay to identify small molecule antagonists of the farnesoid-X-receptor (FXR) signaling pathway - cell viability counter screen (AID 743221; active = well fitted cell-killing curve with a large enough effect in the repeat runs, not every such curve was filed as active; note: nearly all actives have a fitted effect of over 50% in size). Summed up:
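FXR-UAS-bla HEK 293T cells were treated with test compounds plus chenodeoxycholic acid (50 uM final) for 16 h at 37 C. Cell viability in the same wells was then read as CellTiter-Glo luminescence after 30 min at room temperature.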

Test [4] deals with Vitamin D3 receptor (Homo sapiens) (UniProt P11473). Kind of test: qHTS assay to identify small molecule antagonists of the vitamin D receptor (VDR) signaling pathway (AID 743223; active = well fitted inhibition curve with a large enough effect in the signal ratio in the repeat runs, not every such curve was filed as active; the % refers to the signal ratio). In short, it runs like this:
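VDR-bla cells were plated, incubated 4 h at 37C, then given compound and 1alpha,25-dihydroxyvitamin D3 (3 nM final). After 16 h at 37C, LiveBLAzer B/G FRET substrate was added for 2 h at room temperature and fluorescence read.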

The nature of test [5]: qHTS assay to identify small molecule agonists of the vitamin D receptor (VDR) signaling pathway - cell viability counter screen (AID 743224). Note: nearly all actives have a fitted effect of over 50% in size. Note: potency is the fitted concentration of half-maximal effect. Summed up:
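Compounds were pin-transferred onto VDR-bla cells plated 4 h earlier; following 16 h incubation at 37C, cell viability was quantified by CellTiter-Glo luminescence after 30 min at room temperature.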

Test [6] in a line: qHTS assay to identify small molecule antagonists of the vitamin D receptor (VDR) signaling pathway - cell viability counter screen (AID 743225). Note: nearly all actives have a fitted effect of over 50% in size. Summed up: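 VDR-bla HEK 293T cells, 4 h pre-incubation at 37C, then compound plus 1-alpha,25-dihydroxyvitamin D3 (3 nM final) for 16 h. After the beta-lactamase FRET read, CellTiter-Glo was added to the same wells; luminescence after 30 min at room temperature.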

Test [7] can be described thus: qHTS assay to identify small molecule agonists of the NFkB signaling pathway - cell viability counter screen (AID 1159515; calls by dose curve; note: series mostly up to about 61 µM; nearly all actives have a fitted effect of over 55% in size). In short, it runs like this: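 Parallel cytotoxicity counter screen in ME-180 cells carrying an NFkB-response-element beta-lactamase reporter, 2,000 cells/well. Compound exposure lasted 5 hr at 37 C, 5% CO2. Cell viability was quantified by CellTiter-Glo luminescence.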

Test [8] in a line: qHTS assay to identify small molecule agonists of the endoplasmic reticulum stress response signaling pathway (AID 1159516; active = well fitted activation curve with a large enough effect in the signal ratio in the repeat runs, not every such curve was filed as active; the % refers to the signal ratio). In short, it runs like this: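 Using a HeLa line with an ESRE-driven beta-lactamase gene, agonist activity was measured by FRET substrate fluorescence (460 and 530 nm emission) after cells were treated with compounds for 5 hr at 37 C and 5% CO2.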
For test [9], the target named is Nuclear receptor ROR-gamma (Homo sapiens) (UniProt P51449). Kind of test: qHTS assay to identify small molecule antagonists of the retinoid-related orphan receptor gamma (ROR-gamma) signaling pathway (AID 1159521; note: nearly all actives have a fitted effect of over 50% in size; note: potency is the fitted concentration of half-maximal effect). In short, it runs like this:
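Tet-on RORγ CHO cells carrying a ROR response element–luciferase reporter were pretreated with compounds for 2 h, then induced with 1 uM (final) doxycycline hyclate for 16 h at 37 C. Antagonism was read as decreased ONE-Glo luminescence.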

The nature of test [10]: qHTS assay to identify small molecule agonists of the AP-1 signaling pathway (AID 1159526; calls by dose curve).
Test [11] concerns the target Retinoic acid receptor RXR-alpha (Homo sapiens) (UniProt P19793). Kind of test: qHTS assay to identify small molecule agonists of the RXR signaling pathway (AID 1159527; calls by dose curve; note: nearly all actives have a fitted effect of over 35% in size). In short, it runs like this:
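GeneBLAzer RXR-alpha-UAS-bla HEK 293T cells in medium with 2% charcoal-stripped FBS, pre-incubated 5 hr at 37 C, then exposed to compounds 16 hr. Beta-lactamase reporter read by FRET substrate, 2 hr room temperature, 460/530 nm emission.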

Test [12] has as its target Peroxisome proliferator-activated receptor delta (Homo sapiens) (UniProt Q03181). Kind of test: qHTS assay to identify small molecule agonists of the peroxisome proliferator-activated receptor delta (PPARd) signaling pathway (AID 743212; calls by dose curve). In short, it runs like this:
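Beta-lactamase reporter readout: a ratiometric FRET signal from the LiveBLAzer substrate after 2 h at room temperature. Compound exposure at 37 °C in PPARδ-bla HEK293H cells driven by an upstream activator sequence.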

The nature of test [13]: qHTS assay to identify small molecule antagonists of the peroxisome proliferator-activated receptor delta (PPARd) signaling pathway - cell viability counter screen (AID 743213). Note: nearly all actives have a fitted effect of over 50% in size. Note: potency is the fitted concentration of half-maximal effect. In short, it runs like this:
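Agonist-stimulated (L165041, 300 nM final) HEK293H PPARd UAS-bla cells are exposed to compounds for 17 h at 37 C, and ATP-based luminescence (CellTiter-Glo) from the same wells reports cytotoxicity.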

Test [14] concerns the target Peroxisome proliferator-activated receptor delta (Homo sapiens) (UniProt Q03181). Kind of test: qHTS assay to identify small molecule antagonists of the peroxisome proliferator-activated receptor delta (PPARd) signaling pathway (AID 743215; active = well fitted inhibition curve with a large enough effect in the signal ratio in the repeat runs, not every such curve was filed as active; the % refers to the signal ratio; note: potency is the fitted concentration of half-maximal effect). Summed up: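 Plated HEK293H PPARd-bla cells rested 5 h at 37 C and 5% CO2. Compound, then agonist L165041 at 300 nM final, was added; 17 h at 37 C followed. Substrate loading, 2 h room temperature, fluorescence measured.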

Test [15] concerns the target Vitamin D3 receptor (Homo sapiens) (UniProt P11473). Kind of test: qHTS assay to identify small molecule agonists of the vitamin D receptor (VDR) signaling pathway (AID 743222; calls by dose curve). In short, it runs like this:
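Fluorescence from cleaved LiveBLAzer B/G FRET substrate served as readout. VDR-bla cells had been treated 16 h at 37C with test compounds in DMSO, following a 4 h settling period, and substrate was loaded for 2 h at RT.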

Test [16] in a line: qHTS assay to identify small molecule agonists of the AP-1 signaling pathway - cell viability counter screen (AID 1159525; calls by dose curve; note: nearly all actives have a fitted effect of over 55% in size). Summed up: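 Intracellular ATP by Cell Titer Glo luminescence (30 min, RT) in the same ME-180 AP-1-bla wells after the 5 h compound exposure at 37 °C. Normalised to tetra n-octyl ammonium bromide and DMSO controls.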
Test [17] deals with Bile acid receptor (Homo sapiens) (UniProt Q96RI1). Kind of test: qHTS assay to identify small molecule antagonists of the farnesoid-X-receptor (FXR) signaling pathway (AID 743217; active = well fitted inhibition curve with a large enough effect in the signal ratio in the repeat runs, not every such curve was filed as active; the % refers to the signal ratio). In short, it runs like this:
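Screen of the Tox21 10K library in quantitative HTS format using FXR-UAS-bla HEK 293T reporter cells. Agonist chenodeoxycholic acid, 50 uM final, added with compounds; 16 h incubation at 37 °C; beta-lactamase FRET fluorescence measured.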

The target is the same in test [18]. Kind of test: qHTS assay to identify small molecule agonists of the farnesoid-X-receptor (FXR) signaling pathway (AID 743220; active = well fitted activation curve with a large enough effect in the signal ratio in the repeat runs, not every such curve was filed as active; the % refers to the signal ratio). In short, it runs like this: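 FXR-UAS-bla HEK 293T cells carrying a UAS-driven beta-lactamase reporter were plated for 5 h at 37C/5% CO2, then exposed to DMSO-dissolved Tox21 10K compounds for 16 h at 37C. A LiveBLAzer B/G FRET substrate was loaded for 2 h at room temperature before fluorescence reading.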

Test [19] can be described thus: qHTS assay to identify small molecule agonists of the endoplasmic reticulum stress response signaling pathway - cell viability counter screen (AID 1159517; calls by dose curve; note: nearly all actives have a fitted effect of over 50% in size; note: potency is the fitted concentration of half-maximal effect). In short, it runs like this:
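ESRE-bla HeLa cells (1,500/well) were plated overnight at 37 C and exposed to compounds for 5 hr. After the 2 hr beta-lactamase substrate read, CellTiter-Glo went into the same wells, and luminescence was read after 30 min at room temperature.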

Test [20] is described as follows: qHTS assay to identify small molecule antagonists of the retinoid-related orphan receptor gamma (ROR-gamma) signaling pathway - cell viability counter screen (AID 1159520). Note: nearly all actives have a fitted effect of over 50% in size. Note: potency is the fitted concentration of half-maximal effect. In short, it runs like this:
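Cytotoxicity was read from cellular ATP (CellTiter-Glo luminescence) after 16 hr at 37 C with 1 uM doxycycline induction. The inducer was added 2 hr after compound transfer to Tet-on ROR gamma CHO cells.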

Chain of Peroxisome proliferator-activated receptor delta (Homo sapiens) (Q03181 whole entry, looked up): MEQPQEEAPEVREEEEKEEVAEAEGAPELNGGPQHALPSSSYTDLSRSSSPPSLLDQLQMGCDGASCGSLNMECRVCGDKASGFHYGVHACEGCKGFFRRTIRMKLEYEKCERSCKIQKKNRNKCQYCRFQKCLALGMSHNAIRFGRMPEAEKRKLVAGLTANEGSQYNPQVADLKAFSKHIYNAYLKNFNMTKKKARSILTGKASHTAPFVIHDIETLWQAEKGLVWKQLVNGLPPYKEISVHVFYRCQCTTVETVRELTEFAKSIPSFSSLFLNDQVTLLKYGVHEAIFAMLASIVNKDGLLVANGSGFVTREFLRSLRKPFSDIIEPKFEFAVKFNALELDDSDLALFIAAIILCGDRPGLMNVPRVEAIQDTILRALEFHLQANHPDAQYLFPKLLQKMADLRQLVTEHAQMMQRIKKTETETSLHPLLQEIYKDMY
Chain of Retinoic acid receptor RXR-alpha (Homo sapiens) (P19793 whole entry, looked up): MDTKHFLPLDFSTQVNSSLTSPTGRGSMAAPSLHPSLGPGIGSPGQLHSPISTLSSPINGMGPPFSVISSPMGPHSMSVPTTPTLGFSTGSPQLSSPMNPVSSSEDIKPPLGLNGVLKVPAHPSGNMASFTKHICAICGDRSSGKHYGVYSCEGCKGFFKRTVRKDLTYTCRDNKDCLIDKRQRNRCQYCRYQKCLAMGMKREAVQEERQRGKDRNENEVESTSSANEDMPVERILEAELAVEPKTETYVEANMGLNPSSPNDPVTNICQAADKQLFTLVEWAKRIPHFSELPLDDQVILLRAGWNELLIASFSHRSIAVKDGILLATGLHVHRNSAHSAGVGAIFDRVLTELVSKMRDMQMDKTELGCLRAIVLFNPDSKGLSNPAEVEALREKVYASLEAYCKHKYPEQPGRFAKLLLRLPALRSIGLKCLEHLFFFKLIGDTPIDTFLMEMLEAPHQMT
Chain of Vitamin D3 receptor (Homo sapiens) (P11473 whole entry, looked up): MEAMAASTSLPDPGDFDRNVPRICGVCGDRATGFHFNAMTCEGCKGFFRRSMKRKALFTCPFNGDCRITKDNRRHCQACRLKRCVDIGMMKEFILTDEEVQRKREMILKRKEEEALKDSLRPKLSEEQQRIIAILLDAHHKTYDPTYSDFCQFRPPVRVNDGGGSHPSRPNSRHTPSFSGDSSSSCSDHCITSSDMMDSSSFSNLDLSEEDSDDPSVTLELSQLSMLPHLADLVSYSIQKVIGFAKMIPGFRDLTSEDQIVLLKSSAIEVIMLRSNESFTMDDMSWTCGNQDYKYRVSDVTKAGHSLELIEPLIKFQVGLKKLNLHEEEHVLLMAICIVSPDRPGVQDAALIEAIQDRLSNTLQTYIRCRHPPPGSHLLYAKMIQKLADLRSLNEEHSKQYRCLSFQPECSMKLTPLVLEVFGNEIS
Chain of Bile acid receptor (Homo sapiens) (Q96RI1 whole entry, looked up): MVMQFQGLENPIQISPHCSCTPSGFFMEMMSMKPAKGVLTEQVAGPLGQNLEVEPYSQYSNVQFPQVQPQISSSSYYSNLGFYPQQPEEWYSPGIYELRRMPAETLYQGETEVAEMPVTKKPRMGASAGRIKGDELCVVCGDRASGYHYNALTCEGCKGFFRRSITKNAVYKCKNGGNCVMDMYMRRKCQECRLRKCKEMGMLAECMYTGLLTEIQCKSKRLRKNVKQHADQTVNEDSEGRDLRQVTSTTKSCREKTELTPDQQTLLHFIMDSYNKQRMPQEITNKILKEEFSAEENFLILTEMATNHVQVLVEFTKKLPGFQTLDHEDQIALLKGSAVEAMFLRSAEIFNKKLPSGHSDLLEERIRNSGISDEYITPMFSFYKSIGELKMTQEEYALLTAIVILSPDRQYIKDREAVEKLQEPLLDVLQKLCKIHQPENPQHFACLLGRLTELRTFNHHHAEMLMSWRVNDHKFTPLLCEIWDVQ

For the compound `O=C(O)c1ccc2cc(C(=O)O)ccc2c1`, the Potency entry in test [1], in [2], in test [3], in [4], in test [5] and in test [6] was “inactive” in each case. For the same compound, the Potency result in [7], in test [8], in test [9], in test [10] and in test [11] was “inactive” in each case.
With `Clc1ccnc(Cl)n1`, the Potency entry in [1], in test [2], in test [3], in test [5], in test [6] and in [7] was “inactive” throughout. Moreover, the Potency entry in [8], in test [10] and in [11] was “inactive” in each case.
For `CC(C)(C)NSc1nc2ccccc2s1`, the Potency result in test [1], in test [12], in test [13], in test [14], in [15] and in test [5] was “inactive” in each case. The Potency entry in [6], in test [7], in [8] and in test [16] was “inactive” each time.
Take `FC(F)(F)c1cccc(Cl)c1`: the Potency entry in test [1], in test [12], in test [13], in [14], in [17] and in [2] was “inactive” each time. For the same compound, the Potency entry in [18], in test [3], in test [5], in test [6], in [7] and in test [8] was “inactive” each time. Further, the Potency entry in [16], in test [10] and in test [11] was “inactive” each time.
In the case of `CC(=O)OCC=C(C)C`, the Potency result in [1], in test [12], in test [13], in [14], in test [2] and in test [4] was “inactive” each time. Further, the Potency result in test [5], in [6], in test [7], in test [19], in [20] and in [9] was “inactive” in each case. The Potency result in [16], in test [10] and in test [11] was “inactive” each time.
As for `COc1cccc2c1C(=O)c1c(O)c3c(c(O)c1C2=O)C[C@@](O)(C(C)=O)C[C@@H]3O[C@H]1C[C@H](N)[C@H](O)[C@H](C)O1`, the Potency in [1] is 24.7 µM (active) and 33.5 µM (active); in [13], 43.9 µM (active); in [2], 55.3 µM (active) and 2.4 nM (active); in test [5], 34.9 µM (active); in [19], 0.952 µM (active); in [20] it was 13.8 µM (active) and 15 µM (active). The Potency in test [9] was 30.8 µM (active) and inactive. In addition, the Potency result in test [6], in [7] and in test [16] was “inactive” each time.
`C#C[C@]1(OC(C)=O)CC[C@H]2[C@@H]3CCC4=C/C(=N/O)CC[C@@H]4[C@H]3CC[C@@]21CC`: the Potency entry in test [12], in test [13], in [14], in test [18], in test [5] and in test [6] was “inactive” throughout. Besides, the Potency result in test [7] and in test [8] was “inactive” in each case.
Regarding `CCOc1ccc2ccccc2c1C(=O)N[C@@H]1C(=O)N2[C@@H]1SC(C)(C)[C@@H]2C(=O)O`, the Potency result in test [12], in test [13], in test [14], in test [2], in [18] and in [3] was “inactive” each time. Also, the Potency entry in test [15], in [4], in test [5], in [6], in [7] and in test [19] was “inactive” in each case. Besides, the Potency result in test [20], in [9], in test [16], in test [10] and in test [11] was “inactive” each time.
Regarding `Cc1cc(C)c(/C=C2\C(=O)Nc3ccccc32)[nH]1`, the Potency result in [1], in test [2], in test [6], in [7], in test [19] and in test [20] was “inactive” throughout. The Potency result in [9], in test [16] and in test [10] was “inactive” each time. Moreover, the Potency in test [14] is 15 µM (active).
